In PubChem BioAssay (NCI):
About 83,000 compounds went through this panel and 20% of them were active in at least one assay; those are over-represented in the sample as a whole.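 The test compound was applied at a single concentration to cells in 96-well plates for 48 hours, and percent growth was recorded.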 A number with no mark means an inactive call. Active and inactive are the calls of the source. How the source made its calls: active means growth percent below 10; inactive means the rest.

What was measured:
Experiment in all cases: NCI-60 one-dose screen, 48 h (100 = growth as untreated, 0 = no growth, -100 = all killed)
NCI-H23 lung = conditions: 10 µM unless noted
NCI-H226 lung = conditions: 10 µM unless noted
NCI-H322M lung = conditions: 10 µM unless noted
HOP-62 NSCLC = conditions: 10 µM unless noted
NCI-H460 lung = conditions: 10 µM unless noted
HOP-92 NSCLC = conditions: 10 µM unless noted
NCI-H522 lung = conditions: 10 µM unless noted
A549/ATCC NSCLC = conditions: 10 µM unless noted
786-0 renal = conditions: 10 µM unless noted
COLO 205 colon = conditions: 10 µM unless noted
DU-145 prostate = conditions: 10 µM unless noted
K-562 leukemia = conditions: 10 µM unless noted
MALME-3M melanoma = conditions: 10 µM unless noted
MDA-MB-231 breast = conditions: 10 µM unless noted
RXF 393 renal = conditions: 10 µM unless noted
SF-268 CNS = conditions: 10 µM unless noted
SF-295 CNS = conditions: 10 µM unless noted
SF-539 CNS = conditions: 10 µM unless noted
UACC-257 melanoma = conditions: 10 µM
M14 melanoma = conditions: 10 µM unless noted

Row | SMILES | growth (NCI-H23 lung) [%] | growth (NCI-H226 lung) [%] | growth (NCI-H322M lung) [%] | growth (HOP-62 NSCLC) [%] | growth (NCI-H460 lung) | growth (HOP-92 NSCLC) | growth (NCI-H522 lung) | growth (A549/ATCC NSCLC) | growth (786-0 renal) | growth (COLO 205 colon) | growth (DU-145 prostate) | growth (K-562 leukemia) | growth (MALME-3M melanoma) | growth (MDA-MB-231 breast) | growth (RXF 393 renal) | growth (SF-268 CNS) | growth (SF-295 CNS) | growth (SF-539 CNS) | growth (UACC-257 melanoma) | growth (M14 melanoma)
1 | COC(=O)c1cc(-c2cccs2)c(C#N)c(N)c1C#N | 96.7 | 101 | 99.8 | 90.3 | 104% | 94.2% | 95.4% | 101% | 100% | 109% | 109% | 104% | 116% | 94.3% | 108% | 99.5% | 103% | 101% | 100% | 110%
2 | Cn1c(-c2nonc2NC(=O)c2ccc(F)cc2)nc2ccccc21 | 108 | 96 | 102 | 120 | 101% | 104% | 95.2% | 98.1% | 98.6% | 117% | 107% | 9.03% (active) | 123% | 129% | 109% | 109% | 98.5% | 103% | 97.2% | 106%
3 | COC1=CC(c2ccc[nH]2)=N/C1=C\c1[nH]c(C)c(C(=O)CCC(=O)Oc2ccc3c(c2)CCC2C3CC[C@]3(C)[C@@H](O)CC[C@@H]23)c1C (stereo not given in full) | 18.4 | 15.5 | 42.7 | 12.4 | 1.58% (active) | -45.2% (active) | -58.9% (active) | -10.9% (active) | -46.3% (active) | 31.5% | 0.722% (active) | -18% (active) | 9.7% (active) | -64.2% (active) | -6.4% (active) | 3.8% (active) | 20.3% | -18.9% (active) | 82.4% | -50.8% (active)
4 | O=C(N/N=C/c1c(Cl)cccc1Cl)c1ccccc1Nc1ccnc(C(F)(F)F)c1 | 46 | 65.2 | 58.6 | 67.2 | 36.1% | 71.5% | 52.6% | 49.2% | 75% | 94.7% | 109% | 78.4% | 81% | 73.8% | 49.3% | 73.2% | 72.9% | 86.6% | 60.4% | 71.6%
5 | O=C(CN1CCN(c2cc3c(cc2F)c(=O)c(C(=O)O)cn3C2CC2)CC1)Nc1ccc(C(=O)/C=C/c2ccc(Cl)cc2)cc1 | 105 | 92.5 | 111 | 107 | 112% | 95.8% | 47.7% | 97.6% | 88.9% | 112% | 120% | 104% | 100% | 115% | 94.1% | 121% | 82.1% | 99.5% | 103% | 96.3%
6 | Cc1sc(N=Nc2ccc(N(C)C)cc2)[n+]([O-])c1C | 98.4 | 92.6 | 94.5 | 106 | 99.3% | 74.7% | 98.4% | 100% | 103% | 104% | 102% | 121% | 91.2% | 96.2% | 79.7% | 95.7% | 106% | 100% | 105% | 99.8%
7 | COc1cc(/C=C\c2cc(OC)c(OC)c(OC)c2)cc(N/C=C\C(=O)c2c[nH]c3ccccc23)c1OC | 60.5 | 65.5 | 80.4 | 83 | 82.6% | 48.4% | -76.9% (active) | 84.3% | -5.56% (active) | -77.2% (active) | 41.7% | -9.37% (active) | -58.2% (active) | -12% (active) | -35.3% (active) | 72% | 55.8% | -95.2% (active) | 33.4% | 52.9%
8 | Clc1cccc(Cl)c1Cn1c(-c2cncs2)nc2ccccc21 | 71 | 88.6 | 87.5 | 97 | 101% | 71% | 76.6% | 73.1% | 87.6% | 99.5% | 110% | 35.3% | 81% | 82.5% | 95% | 98.2% | 65.4% | 96.8% | 76.6% | 89.5%
9 | CC(C(=O)n1cc(-c2ccccc2)c(-c2ccccc2)c1)c1ccccc1 (stereo not given) | 101 | 104 | 110 | 95.4 | 104% | 90.5% | 102% | 88.7% | 98% | 122% | 113% | 104% | 108% | 108% | 112% | 118% | 91.9% | 104% | 95.3% | 108%
10 | COc1ccc(-c2cn[nH]c2-c2cc(OC)c3c(c2)OCCO3)cc1 | 25.6 | 57.1 | 50.7 | 24 | 4.65% (active) | 46.6% | -22.8% (active) | 30% | 33% | -59.5% (active) | 9.03% (active) | 9.59% (active) | 97.9% | 17.1% | -14% (active) | 25.1% | 28.7% | -34.3% (active) | 75% | 10.6%
11 | CN1CCN(c2ccc3cc(-c4nc5ccccc5[nH]4)c(=O)oc3c2)CC1 | 74.5 | 89 | 105 | 98 | 92.7% | 58.9% | 94.9% | 90.3% | 105% | 92.4% | 112% | 43.7% | 90.4% | 80.2% | 108% | 105% | 104% | 93.5% | 83.3% | 88.8%
12 | COc1cc2c3c(c(=O)oc2cc1OS(=O)(=O)c1ccc(C(F)(F)F)cc1)CCCCC3 | 76.8 | 77.8 | 84.9 | 64 | 89.9% | 56.8% | 71.6% | 75.4% | 72.2% | 93.1% | 82.4% | 97.3% | 72.1% | 68.6% | 30.1% | 93.4% | 81.9% | 64.9% | 95.6% | 83.7%
13 | CCCCCCCCCCn1cc[n+](C)c1 | 28.8 | 30.4 | 57.1 | 38.2 | 23.6% | 51.9% | -19.9% (active) | 32.6% | 47.8% | 8.8% (active) | 75.4% | 64.2% | 8.94% (active) | 41.5% | -20.8% (active) | 58.7% | 9.99% (active) | 30.5% | -12.4% (active) | 24.6%
14 | COc1cc(OC)c(C(=O)/C=C/c2ccc(C#N)cc2)c(OC)c1 | 20.1 | 28.9 | 17.3 | 13.6 | -3.34% (active) | 12.8% | -5.25% (active) | 7.11% (active) | 10.6% | 9.97% (active) | 18.3% | 9.68% (active) | 44.2% | 22.2% | 15.9% | 21% | 8.32% (active) | 2.95% (active) | 30.8% | 1.79% (active)
